Compounds without any hit were thinned out: in the full panel of roughly 83,000, 20% have a hit.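 96-well plates, one dose, 48 hours. Percent growth reported; active if below 10.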 Calls of active or inactive are those of the source.
Assays:
Assay in all cases: NCI-60 one-dose screen, 48 h (100 = growth as untreated, 0 = no growth, -100 = all killed)
NCI-H23 lung = conditions: 10 µM unless noted
NCI-H226 lung = conditions: 10 µM unless noted
NCI-H322M lung = conditions: 10 µM unless noted
HOP-62 NSCLC = conditions: 10 µM unless noted
NCI-H460 lung = conditions: 10 µM unless noted
HOP-92 NSCLC = conditions: 10 µM unless noted
NCI-H522 lung = conditions: 10 µM unless noted
786-0 renal = conditions: 10 µM unless noted
COLO 205 colon = conditions: 10 µM unless noted
DU-145 prostate = conditions: 10 µM unless noted
K-562 leukemia = conditions: 10 µM unless noted
MALME-3M melanoma = conditions: 10 µM unless noted
MDA-MB-231 breast = conditions: 10 µM unless noted
RXF 393 renal = conditions: 10 µM unless noted
SF-268 CNS = conditions: 10 µM unless noted
SF-295 CNS = conditions: 10 µM unless noted
SF-539 CNS = conditions: 10 µM unless noted
UACC-257 melanoma = conditions: 10 µM
M14 melanoma = conditions: 10 µM unless noted
A549/ATCC NSCLC = conditions: 10 µM unless noted

Measured: growth

N#Cc1c(-c2ccccc2)cc(-c2c[nH]c3ccccc23)nc1-c1c[nH]c2ccccc12
inactive: NCI-H23 lung 95.6% | NCI-H226 lung 89.9% | NCI-H322M lung 105% | HOP-62 NSCLC 92.7% | NCI-H460 lung 106% | HOP-92 NSCLC 92.1% | NCI-H522 lung 97.1% | 786-0 renal 102% | COLO 205 colon 108% | DU-145 prostate 108% | K-562 leukemia 101% | MALME-3M melanoma 99.8% | MDA-MB-231 breast 92.6% | RXF 393 renal 95% | SF-268 CNS 96.1% | SF-295 CNS 96.4% | SF-539 CNS 98.6% | UACC-257 melanoma 107% | M14 melanoma 101%

COc1cc(OC)c(S(N)(=O)=O)cc1C(=O)/C=C/c1ccccc1
inactive: NCI-H23 lung 28.2% | NCI-H226 lung 38.8% | NCI-H322M lung 64.6% | HOP-62 NSCLC 24.8% | NCI-H522 lung 25.8% | 786-0 renal 15.3% | COLO 205 colon 27.5% | MALME-3M melanoma 68.1% | MDA-MB-231 breast 10.3% | SF-268 CNS 38.3% | SF-295 CNS 58.3% | UACC-257 melanoma 88.6% | M14 melanoma 45.9%
active: NCI-H460 lung 3.32% | HOP-92 NSCLC 2.22% | DU-145 prostate 1.92% | K-562 leukemia 9.69% | RXF 393 renal -29.7% | SF-539 CNS 1.13%

O=C(NNc1nc2cc(F)cc(F)c2n2cccc12)c1ccncn1
active: NCI-H226 lung 7.28% | NCI-H460 lung 7.43% | NCI-H522 lung -12.4% | 786-0 renal 7.83% | K-562 leukemia 8.02% | SF-539 CNS 7.47% | UACC-257 melanoma 5.21% | M14 melanoma 4.27%
inactive: NCI-H23 lung 17.6% | NCI-H322M lung 28.6% | HOP-62 NSCLC 13.1% | HOP-92 NSCLC 67.4% | COLO 205 colon 11.5% | DU-145 prostate 18.7% | MALME-3M melanoma 28.3% | MDA-MB-231 breast 32.2% | RXF 393 renal 18.8% | SF-268 CNS 12.5% | SF-295 CNS 15.1%

CC(C)(C)CC(C)(C)n1nnnc1C(Nc1ccccc1)c1cc2cccc3ccc4cccc1c4c32 (stereo not given)
inactive: NCI-H23 lung 82.3% | NCI-H226 lung 84% | NCI-H322M lung 91.5% | HOP-62 NSCLC 86.1% | NCI-H460 lung 81.7% | HOP-92 NSCLC 49.7% | NCI-H522 lung 72% | 786-0 renal 88.4% | COLO 205 colon 96.4% | DU-145 prostate 96.9% | K-562 leukemia 72.6% | MALME-3M melanoma 87.4% | MDA-MB-231 breast 75.1% | RXF 393 renal 79.5% | SF-268 CNS 82.4% | SF-295 CNS 86.5% | SF-539 CNS 95.7% | UACC-257 melanoma 95.5% | M14 melanoma 90.2%

O=C(Nc1cc(F)cc2cccnc12)c1cnc(N2CCOCC2)cn1
inactive: NCI-H23 lung 59.2% | NCI-H226 lung 80.7% | NCI-H322M lung 92% | HOP-62 NSCLC 87.3% | NCI-H460 lung 98.9% | HOP-92 NSCLC 83.7% | NCI-H522 lung 15.2% | 786-0 renal 65.7% | COLO 205 colon 18.1% | DU-145 prostate 68.5% | K-562 leukemia 22.7% | MALME-3M melanoma 53.6% | MDA-MB-231 breast 54.7% | RXF 393 renal 59.8% | SF-268 CNS 94.3% | SF-295 CNS 97.4% | SF-539 CNS 87.6% | UACC-257 melanoma 30.6% | M14 melanoma 70.6%

O=c1cc(-c2ccccc2)nc2sc(-c3c[nH]c4ccc(Br)cc34)nn12
inactive: NCI-H23 lung 104% | NCI-H226 lung 87.6% | NCI-H322M lung 92.8% | HOP-62 NSCLC 107% | NCI-H460 lung 106% | HOP-92 NSCLC 86% | NCI-H522 lung 86.2% | A549/ATCC NSCLC 97.6% | 786-0 renal 92.6% | COLO 205 colon 104% | DU-145 prostate 103% | MALME-3M melanoma 104% | MDA-MB-231 breast 89.8% | RXF 393 renal 104% | SF-268 CNS 102% | SF-295 CNS 99.8% | SF-539 CNS 96.3% | M14 melanoma 105%

Cc1cc(=O)n2nc(-c3c[nH]c4ccccc34)sc2n1
inactive: NCI-H23 lung 92.6% | NCI-H226 lung 98.6% | NCI-H322M lung 93.4% | HOP-62 NSCLC 101% | NCI-H460 lung 100% | HOP-92 NSCLC 98.4% | NCI-H522 lung 90.4% | 786-0 renal 106% | COLO 205 colon 102% | DU-145 prostate 107% | MALME-3M melanoma 85% | MDA-MB-231 breast 90.6% | RXF 393 renal 105% | SF-268 CNS 102% | SF-295 CNS 103% | SF-539 CNS 92.7% | M14 melanoma 107%

C=C(C)C(=O)O[C@H]1C[C@@]2(C)OC(=CC2=O)/C(C)=C\[C@H]2OC(=O)C(=C)[C@H]12
inactive: NCI-H322M lung 79.9% | HOP-62 NSCLC 58.8% | NCI-H460 lung 13.3% | SF-295 CNS 42.1%
active: NCI-H23 lung -2.39% | NCI-H226 lung -1.67% | HOP-92 NSCLC -22% | NCI-H522 lung -72% | 786-0 renal -71.3% | COLO 205 colon -50.1% | DU-145 prostate -3.72% | MALME-3M melanoma 6.62% | MDA-MB-231 breast -33.3% | RXF 393 renal -53.7% | SF-268 CNS 7.51% | SF-539 CNS -54.6% | UACC-257 melanoma -26.3% | M14 melanoma -37%

Cc1cc(NS(=O)(=O)c2ccc(-c3cnc(C4CC4)o3)cc2)ccc1I
inactive: NCI-H23 lung 37.7% | NCI-H226 lung 57.8% | NCI-H322M lung 45.8% | HOP-62 NSCLC 43.8% | NCI-H460 lung 22.2% | HOP-92 NSCLC 62.4% | NCI-H522 lung 30.6% | 786-0 renal 46.3% | COLO 205 colon 22.9% | DU-145 prostate 26% | K-562 leukemia 11.6% | MALME-3M melanoma 48.8% | MDA-MB-231 breast 40.9% | RXF 393 renal 10.8% | SF-268 CNS 65.1% | SF-539 CNS 11.5% | UACC-257 melanoma 66.8% | M14 melanoma 24.6%
active: SF-295 CNS -2.36%

CN(c1ccc(Br)cc1)S(=O)(=O)c1ccc(-c2cnc(C3CC3)o2)cc1
active: COLO 205 colon 4.79% | K-562 leukemia 7.96% | RXF 393 renal 6.23% | SF-295 CNS -0.0962% | SF-539 CNS 1.56% | M14 melanoma 8.2%
inactive: NCI-H23 lung 20% | NCI-H226 lung 62.4% | NCI-H322M lung 46.5% | HOP-62 NSCLC 41.3% | NCI-H460 lung 16.8% | HOP-92 NSCLC 87.1% | NCI-H522 lung 16.8% | 786-0 renal 52.9% | DU-145 prostate 26.2% | MALME-3M melanoma 63.8% | MDA-MB-231 breast 29.9% | SF-268 CNS 65.9% | UACC-257 melanoma 67.3%

C[C@H]1[C@H](C)CC[C@]2(COC(=O)c3cccnc3)CC[C@]3(C)C(=CC[C@@H]4[C@@]5(C)CCCNC(C)(C)[C@@H]5CC[C@]43C)[C@H]12
inactive: NCI-H23 lung 70% | NCI-H226 lung 78.1% | NCI-H322M lung 88.3% | NCI-H460 lung 65.1% | HOP-92 NSCLC 67.5% | NCI-H522 lung 82.9% | A549/ATCC NSCLC 78.6% | 786-0 renal 70.7% | COLO 205 colon 43.9% | DU-145 prostate 84.4% | K-562 leukemia 14.3% | MALME-3M melanoma 59.9% | MDA-MB-231 breast 79.3% | RXF 393 renal 81.9% | SF-268 CNS 76.3% | SF-295 CNS 73.3% | SF-539 CNS 78.8% | UACC-257 melanoma 65.7% | M14 melanoma 79.1%

COc1ccccc1/C=C/C=N/NC1=NC2C(S1)N(C)C(=O)N2c1ccccc1 (stereo not given)
active: NCI-H460 lung 2.27% | COLO 205 colon -4.6% | DU-145 prostate 8.54% | RXF 393 renal 1.56% | SF-295 CNS 9.01% | SF-539 CNS -15.5% | M14 melanoma -12.1%
inactive: NCI-H23 lung 30.1% | NCI-H226 lung 45.5% | NCI-H322M lung 38.1% | HOP-92 NSCLC 38.9% | NCI-H522 lung 13.1% | A549/ATCC NSCLC 22.5% | 786-0 renal 16.8% | K-562 leukemia 14.3% | MALME-3M melanoma 45.7% | MDA-MB-231 breast 18.8% | SF-268 CNS 44.4% | UACC-257 melanoma 79.8%

O=C(c1cccc(F)c1)n1ccc2cc(NC(=S)Nc3cccnc3)ccc21
inactive: NCI-H23 lung 100% | NCI-H226 lung 112% | NCI-H322M lung 99% | NCI-H460 lung 98.6% | HOP-92 NSCLC 123% | NCI-H522 lung 87.1% | A549/ATCC NSCLC 98.7% | 786-0 renal 80.5% | COLO 205 colon 115% | DU-145 prostate 102% | K-562 leukemia 96% | MALME-3M melanoma 92.7% | MDA-MB-231 breast 106% | RXF 393 renal 108% | SF-268 CNS 95.7% | SF-295 CNS 97.3% | SF-539 CNS 99.8% | UACC-257 melanoma 97.4%

CCOC(=O)c1ccc(N/C=C/C(=O)c2ccccc2)cc1
inactive: NCI-H23 lung 103% | NCI-H226 lung 105% | NCI-H322M lung 97% | NCI-H460 lung 104% | HOP-92 NSCLC 124% | NCI-H522 lung 94.8% | A549/ATCC NSCLC 101% | 786-0 renal 94% | COLO 205 colon 101% | DU-145 prostate 101% | K-562 leukemia 98.8% | MALME-3M melanoma 107% | MDA-MB-231 breast 105% | RXF 393 renal 99% | SF-268 CNS 102% | SF-295 CNS 93.4% | SF-539 CNS 101% | UACC-257 melanoma 108% | M14 melanoma 97%

Cc1ccc(NC(=O)N[C@@H](Cc2cc(F)cc(F)c2)C(=O)NC2C(=O)N3CCC[C@H]3C(=O)N3CCCC[C@H]3C(=O)N[C@@H](C)C(=O)N3C[C@H](C)C[C@H]3C(=O)O[C@H]2C)c(F)c1 (stereo not given in full)
inactive: NCI-H23 lung 35.2% | NCI-H322M lung 52.7% | NCI-H460 lung 15.3% | NCI-H522 lung 19.7% | A549/ATCC NSCLC 26.1% | 786-0 renal 40.7% | DU-145 prostate 25.7% | K-562 leukemia 20.2% | MALME-3M melanoma 44.3% | MDA-MB-231 breast 34.6% | SF-268 CNS 34.9% | SF-539 CNS 39.2% | UACC-257 melanoma 16.9% | M14 melanoma 23%
active: NCI-H226 lung 1.32% | HOP-92 NSCLC 4.3% | COLO 205 colon -33.3% | RXF 393 renal -7.39% | SF-295 CNS 9.62%

Reference: PubChem BioAssay (NCI)
